SKN-1 inh: C. elegans SKN-1 inhibition; 0.49% of 360,000 active; C. elegans VP596 Pgst-4::GFP/RFP ratio, acrylamide-induced, 24 h; inhibition, % at 21.8 µM;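 active = interference check ratio from 0.5 to 1.5 plus GFP to RFP signal ratio inhibition reaching or exceeding a fixed threshold, cut at about 30% in these data, passing the limit was not always enough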
CRFR2-BP ag: CRF-BP/CRF-R2 complex agonism; HEK293 CRF-R2/CRF-BP, calcium dye fluorescence (FLIPR); percent of saturating CRF peptide response; activation, % at 13.2 µM; 0.46% of 350,000 active; AID 588473;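 active = activation of at least 50%, plus an integration ratio under a set limit after plate pattern correction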;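 note: plate controls were neutral control wells without compound for no effect and CRF at EC100 for full effect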
TAG inh: triacylglycerol accumulation inhibition; H9c2 cells, Nile Red lipid (TAG) fluorescence; cells loaded with 200 µM oleic acid; 0.66% of 230,000 active; AID 651582; inhibition, % at 12.5 µM;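 active = pattern-corrected inhibition of lipid staining of at least 50% with the nuclear-stain viability signal not falling by more than 50%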;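 note: 0% = DMSO wells and 100% = triacsin C control wells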
hiPSC survival: enhancers of human iPSC single-cell survival; hiPSC single-cell survival, ATPlite luminescence; 100% = ROCK inhibitor wells, 0% = DMSO; survival enhancement, % at 20 µM; 0.044% of 360,000 active; in the data active = survival enhancement above about 18%;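 note: cells exposed to compounds for 16 hours before the ATP read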
Cardio protect: myocardial damage modulation in H9c2 cells | H9c2 cardiomyocytes, H2O2 injury protection, ATPLite, 2 h | protection from H2O2 cell death, % at 20 µM | 0.63% of 360,000 active | AID 588492;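 active = compounds giving at least 50% protection of heart cells from peroxide-induced death in the single-dose screen, raw or plate-pattern-corrected value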;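 note: 0% = DMSO wells with peroxide and 100% = DMSO wells without peroxide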
CRFR2-BP antag: antagonists of CRF-binding protein/CRF-R2 receptor complex; HEK293 CRF-R2/CRF-BP, CRF-induced calcium fluorescence; inhibition, % at 11.8 µM; 0.59% of 350,000 active;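 active = inhibition of the ligand-induced calcium signal above about 50% at the single tested concentration, limit read from the data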
* hit, by the source's call; . = no result given. Hits are enriched below; roughly 2.5% of the tested compounds scored in any of these assays.

SMILES	SKN-1 inh	CRFR2-BP ag	TAG inh	hiPSC survival	Cardio protect	CRFR2-BP antag
CCOC(=O)/C(=C\c1ccc(N2CCC(c3ccccc3)=N2)cc1)C(C)=O	30	99*	-18	-4	-6	-105
COc1cc(-c2nc(-c3ccc(Br)o3)no2)cc(OC)c1OC	5	1	1	-1	21	20
Cn1c(-c2c(N)n(C3CCCC3)c3nc4ccccc4nc23)nc2ccccc21	9	27	36	-3	-15	-71
COc1ccc2sc(-c3ccccc3OC)c(-c3ccc(OCCN4CCOCC4)cc3)c2c1	-3	1	-2	-1	-9	-10
c1ccc(C[n+]2csc3ccccc32)cc1	1	-4	.	-4	-2	-22
O=C(c1ccco1)N(Cc1ccc([N+](=O)[O-])cc1)c1ccc(Br)cc1	-11	-2	-14	-1	-1	34
O=C(c1cc(C2CC2)nn1-c1ccccc1)N1CCN(c2ccccn2)CC1	-4	-4	-3	0	14	12
CN(C)c1nc(-c2ccccn2)nnc1-c1ccccc1	13	0	-87	-1	67*	1
O=C(COC(=O)Cc1n[nH]c(=O)c2ccccc12)Nc1ccc(Cl)cc1F	-7	-2	4	-1	56*	13
COc1ccccc1NC(=S)N=Nc1c(O)[nH]c2ccc(Br)cc12	-1	-2	50*	0	4	6
Cc1cc(C)cc(Cn2cc(CN3CC(N4CCN(CCO)CC4)CS3(=O)=O)nn2)c1 (stereo unspecified)	6	.	.	0	.	.
N#Cc1cc(-c2ccccc2)nn1-c1ccccc1	35*	1	-3	-1	0	-18
CN1CCN(C(=O)c2cccc(-c3cccc4nccn34)c2)CC1	4	.	-11	8	1	.
CC(C)Oc1ccc(CN2CCC2(C)C(=O)Nc2cccc3cccnc23)cc1 (stereo unspecified)	11	.	-16	0	0	.
O=C(NCC1CCCO1)c1ccc(Cl)c(S(=O)(=O)N2CCOCC2)c1 (stereo unspecified)	10	3	.	0	-2	-4
COC(=O)[C@]12CCCCC=C1N(CCc1ccc(OC)c(OC)c1)C(=O)[C@H](CC(=O)N1CCC(c3ccccc3)CC1)C2	-3	.	.	.	.	.
COC(=O)c1ccc(N2CCN(C)CC2)c(NC(=O)c2ccc(-c3ccc(Cl)cc3)o2)c1	12	-1	0	0	0	-13
Cc1cc(C)nc(S/C=C/C(=O)c2ccccc2F)n1	1	5	75*	-1	-20	-10
O=C1NC(Cc2c[nH]c3ccccc23)C(=O)N1Cc1cccc2ccccc12 (stereo unspecified)	1	1	.	0	-4	51*
COC(=O)Nc1nc2ccc(-c3n[nH]c(=O)c4ccccc34)cc2[nH]1	8	1	31	0	68*	11
COc1cc(C=O)ccc1OCCOCCOc1ccc(Cl)cc1	20	1	.	-3	-15	1
CCC/C(=N\NC(=O)C1CC1)c1ccccc1	9	-2	-8	1	-3	65*
CC(C)(C(=O)N1CCC1(C)C(=O)NS(=O)(=O)c1cccc(Cl)c1)c1ccccc1 (stereo unspecified)	19	.	6	-3	9	.
Cc1c(Cl)c([N+](=O)[O-])nn1CCCC(=O)Nc1cc(Oc2ccccc2)cc([N+](=O)[O-])c1	1	-1	.	-1	-16	59*
CCNC(=O)C1(C)CCCN(CCOc2ccc(OC)cc2)C1 (stereo unspecified)	2	.	-7	3	11	.
SMILES	SKN-1 inh	CRFR2-BP ag	TAG inh	hiPSC survival	Cardio protect	CRFR2-BP antag
CCc1nnc(NC(=O)CCC(=O)N2CCN(Cc3cc(Cl)ccc3OC)CC2)s1	-9	1	.	1	37	106*
CC(C)CNC(=O)C1(C)CCCCCN1C(=O)c1cc2ccccc2s1 (stereo unspecified)	16	.	0	-4	-4	.
Cc1ccc(C)c(N(CC(=O)N2CCCC2)S(C)(=O)=O)c1	-2	1	0	1	2	17
Cc1ccsc1C(=O)OCC(=O)NCCNC(=O)COC(=O)c1sccc1C	-6	-1	5	0	11	4
O=C(NC(Cc1ccccc1)C(=O)N1CCN(c2ccc(F)cc2)CC1)c1ccccc1 (stereo unspecified)	9	-3	-6	-2	9	-4
O/N=C/c1cc(Br)ccc1OCc1ccc(F)cc1	20	3	-7	-2	-22	4
COCCNC(=O)NC1(C(F)(F)F)Oc2ccc(Cl)cc2O1 (stereo unspecified)	8	0	-11	-6	11	-8
COC(=O)/C=C/c1ccc(OC(=O)OC)c(OC(=O)OC)c1	1	-2	.	-1	62*	3
COc1ccc2oc(C(=O)OCC(=O)NC(C)c3ccccc3)c(C)c2c1 (stereo unspecified)	26	-1	.	0	1	3
CC1(Cc2ccc(Cl)cc2)C(=O)Nc2ccc(-c3cccnc3)cc21 (stereo unspecified)	39*	.	-4	-2	7	.
Nc1c(/C=C2/C=CC(=O)C(O)=C2)c(=O)nc2sc(CC(=O)N3CCOCC3)nn12	12	-1	.	0	0	-4
O=C(CSc1nc2ccccc2c(=O)[nH]1)c1ccc(O)c(O)c1	3	0	.	0	58*	-7
O=C(O)c1cc(-c2ccccc2)nc(-c2ccccc2)c1	-7	-1	-1	0	6	54*
Cc1[nH]c2ccccc2c1C(=O)CN1C(=O)NC(C)(c2ccc(Cl)cc2Cl)C1=O (stereo unspecified)	15	67*	.	1	21	-199
C=C1CCC[C@]2(C)C[C@H]3OC(=O)C(CNCCN(C)C)[C@H]3CC12 (stereo partly specified)	37*	5	.	1	8	-14
COC(=O)c1[nH]c2ccccc2c1NC(=O)CNC1CCCCC1	-8	-2	19	-1	86*	-9
CC1(C)c2[nH]c3ccccc3c2C[C@@H]2C(=O)N(Cc3ccccc3)C(=O)N21	6	3	-14	5	-13	-15
COc1ccc(OCC(=O)NCCCCCCNC(=O)COc2ccc(OC)cc2)cc1	0	-1	-7	1	-6	2
CSc1nc(N2CCOCC2)c2c(c1C#N)CC(C)(C)OC2	37*	-2	-3	2	19	-50
O=C(COC(=O)[C@H](Cc1ccccc1)NC(=O)c1ccco1)NCc1ccccc1	-18	79*	.	-1	4	-72
CCN(CC(=O)NCc1cccs1)C(=O)c1ccc(S(=O)(=O)Nc2ccccc2C)cc1	10	1	8	0	8	0
CN1CCN(C(=O)c2cc3c(C(F)(F)F)nn(C)c3s2)CC1	-22	0	0	4	1	-2
COc1cc(C(=O)NCC(=O)N/N=C/c2ccc(-c3cccc([N+](=O)[O-])c3)o2)cc(OC)c1OC	8	0	.	0	66*	0
c1ccc2c(c1)oc1c(-c3cccc4nccn34)cccc12	20	.	-10	4	-6	.
CCOC(=O)c1c(C)[nH]c(C(=O)COC(=O)c2ccc([N+](=O)[O-])o2)c1C	-8	-1	31	-1	35	-6

High-throughput results (PubChem)
